Reference: PubChem BioAssay (Tox21)
Records with an inconclusive call do not appear. The source made the active and inactive calls. Unless noted, the call rests on the fitted dose curve; in most records, active means well fitted curve in the direction sought with a large enough effect in the repeat runs; inconclusive means weak or mixed curves; inactive means no such curve, though single readings can be large; an effect the other way counts as inactive or inconclusive.

Legend:
[1] = A CellTox Green Cytotoxicity Assay to monitor cytotoxicity in HEK293 cells - 32 hour (AID 1224881); further: nearly all actives have a fitted effect of over 40% in size
How it was run: (§1)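 Real-time, in one plate: 600 HEK293 cells/well with dead-cell DNA dye, pinned compound after 5 h, 37 C incubation over 40 h; viable cells give no appreciable fluorescence.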

[2] = A CellTox Green Cytotoxicity Assay to monitor cytotoxicity in HepG2 cells - 0 hour (AID 1224882); further: nearly all actives have a fitted effect of over 35% in size
How it was run: (§2)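 Cytotoxicity was tracked as dead-cell DNA fluorescence in HepG2 cells treated with test compounds at 37 C; each time-point value comes from one kinetic series spanning 0, 8, 16, 24, 32 and 40 h.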

[3] = A CellTox Green Cytotoxicity Assay to monitor cytotoxicity in HepG2 cells - 32 hour (AID 1224883); further: nearly all actives have a fitted effect of over 50% in size
How it was run: as §2

[4] = A CellTox Green Cytotoxicity Assay to monitor cytotoxicity in HEK293 cells - 8 hour (AID 1224884); further: nearly all actives have a fitted effect of over 35% in size
How it was run: as §1

[5] = qHTS RealTime-Glo MT Cell Viability Assay in HepG2 cells - 16 hour (AID 1224885); further: nearly all actives have a fitted effect of over 50% in size
How it was run: (§3)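 HepG2 cells were seeded at 600 cells/well together with NanoLuc luciferase and a cell-permeant prosubstrate, preincubated 5 h at 37 C/5% CO2, then pin-dosed with compounds in DMSO. Nonlytic luminescence from viable cells was read at each time point.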

[6] = qHTS RealTime-Glo MT Cell Viability Assay in HEK293 cells - 24 hour (AID 1224886); further: top concentration of the series differs between compounds; nearly all actives have a fitted effect of over 50% in size
How it was run: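 HEK293 cells were seeded at 600 cells/well together with NanoLuc luciferase and cell-permeant prosubstrate, preincubated 5 h at 37 C/5% CO2, then given compound in DMSO by pintool. Luminescence from viable-cell prosubstrate reduction was read repeatedly over 40 h.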

[7] = qHTS RealTime-Glo MT Cell Viability Assay in HEK293 cells - 8 hour (AID 1224887); further: top concentration of the series differs between compounds; nearly all actives have a fitted effect of over 50% in size
How it was run: (§4)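 Kinetic, non-lysing viability readout. Seed HEK293 (600/well) with reagent, incubate 5 h at 37 C/5% CO2, pin 23 nL compound in DMSO, incubate at 37 C, read luminescence at 0, 8, 16, 24, 32, 40 h.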

[8] = A CellTox Green Cytotoxicity Assay to monitor cytotoxicity in HEK293 cells - 16 hour (AID 1224888); further: nearly all actives have a fitted effect of over 35% in size
How it was run: as §1

[9] = qHTS RealTime-Glo MT Cell Viability Assay in HepG2 cells - 0 hour (AID 1224889); further: nearly all actives have a fitted effect of over 50% in size
How it was run: as §3

[10] = A CellTox Green Cytotoxicity Assay to monitor cytotoxicity in HepG2 cells - 8 hour (AID 1224890); further: nearly all actives have a fitted effect of over 45% in size
How it was run: as §2

[11] = qHTS assay to identify small molecule antagonists of the estrogen receptor alpha (ER-alpha) signaling pathway using the BG1 cell line in the presence of 0.1 nM 17-beta-estradiol - cell viability counter screen (AID 1259241); further: nearly all actives have a fitted effect of over 40% in size
How it was run: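 Estradiol-stimulated (0.1 nM) VM7Luc4E2 cells exposed to compounds 22 hr; viability measured by fluorescence of cleaved CellTiter-Fluor substrate after 30 min.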

[12] = qHTS assay to identify small molecule antagonists of the androgen receptor (AR) signaling pathway using the MDA cell line in the presence of 0.5 nM R1881 - cell viability counter screen (AID 1259242); further: nearly all actives have a fitted effect of over 45% in size
How it was run: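 Cells seeded at 3,000/well and allowed 5 hr at 37C, 0% CO2 before compound transfer and R1881 (0.5 nM final) addition; 16 hr later, live-cell protease fluorescence indicated cytotoxicity.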

[13] = target: Androgen receptor (Homo sapiens) (UniProt P10275); experiment: qHTS assay to identify small molecule antagonists of the androgen receptor (AR) signaling pathway using the MDA cell line in the presence of 0.5 nM R1881 (AID 1259243); further: nearly all actives have a fitted effect of over 50% in size
Androgen receptor (Homo sapiens), sequence (P10275 whole entry, looked up): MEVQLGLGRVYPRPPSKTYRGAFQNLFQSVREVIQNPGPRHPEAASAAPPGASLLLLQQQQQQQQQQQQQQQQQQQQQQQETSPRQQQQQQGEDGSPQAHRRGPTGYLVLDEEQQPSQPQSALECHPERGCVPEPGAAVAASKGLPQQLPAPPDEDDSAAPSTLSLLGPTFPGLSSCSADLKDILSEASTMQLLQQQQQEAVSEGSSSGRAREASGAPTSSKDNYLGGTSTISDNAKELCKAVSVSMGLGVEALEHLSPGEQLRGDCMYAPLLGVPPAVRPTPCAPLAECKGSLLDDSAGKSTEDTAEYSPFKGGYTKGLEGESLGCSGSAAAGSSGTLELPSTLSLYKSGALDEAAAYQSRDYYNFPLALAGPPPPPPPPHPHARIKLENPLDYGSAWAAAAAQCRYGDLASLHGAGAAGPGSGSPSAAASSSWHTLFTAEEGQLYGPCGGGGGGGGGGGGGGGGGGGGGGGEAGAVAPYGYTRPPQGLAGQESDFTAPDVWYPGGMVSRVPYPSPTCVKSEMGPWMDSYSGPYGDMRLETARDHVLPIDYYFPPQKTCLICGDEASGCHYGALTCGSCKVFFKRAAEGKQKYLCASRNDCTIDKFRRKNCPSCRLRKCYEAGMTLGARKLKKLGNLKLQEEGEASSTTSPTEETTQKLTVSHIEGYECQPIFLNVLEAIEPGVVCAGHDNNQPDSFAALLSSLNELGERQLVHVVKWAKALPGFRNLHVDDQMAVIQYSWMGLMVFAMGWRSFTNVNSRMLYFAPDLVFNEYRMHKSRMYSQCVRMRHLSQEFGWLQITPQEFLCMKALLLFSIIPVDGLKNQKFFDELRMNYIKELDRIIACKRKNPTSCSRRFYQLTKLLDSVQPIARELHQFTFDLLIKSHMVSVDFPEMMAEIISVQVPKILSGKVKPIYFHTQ
How it was run: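 Luminescence from an AR/GR-responsive MMTV-luciferase construct in MDA-kb2 breast carcinoma cells, read 30 min after ONE-Glo, following 16 hr co-treatment with compounds and 0.5 nM R1881.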

[14] = target: Estrogen receptor (Homo sapiens) (UniProt P03372); experiment: qHTS assay to identify small molecule antagonists of the estrogen receptor alpha (ER-alpha) signaling pathway using the BG1 cell line in the presence of 0.1 nM 17-beta-estradiol (AID 1259244); further: nearly all actives have a fitted effect of over 50% in size
Estrogen receptor (Homo sapiens), sequence (P03372 whole entry, looked up): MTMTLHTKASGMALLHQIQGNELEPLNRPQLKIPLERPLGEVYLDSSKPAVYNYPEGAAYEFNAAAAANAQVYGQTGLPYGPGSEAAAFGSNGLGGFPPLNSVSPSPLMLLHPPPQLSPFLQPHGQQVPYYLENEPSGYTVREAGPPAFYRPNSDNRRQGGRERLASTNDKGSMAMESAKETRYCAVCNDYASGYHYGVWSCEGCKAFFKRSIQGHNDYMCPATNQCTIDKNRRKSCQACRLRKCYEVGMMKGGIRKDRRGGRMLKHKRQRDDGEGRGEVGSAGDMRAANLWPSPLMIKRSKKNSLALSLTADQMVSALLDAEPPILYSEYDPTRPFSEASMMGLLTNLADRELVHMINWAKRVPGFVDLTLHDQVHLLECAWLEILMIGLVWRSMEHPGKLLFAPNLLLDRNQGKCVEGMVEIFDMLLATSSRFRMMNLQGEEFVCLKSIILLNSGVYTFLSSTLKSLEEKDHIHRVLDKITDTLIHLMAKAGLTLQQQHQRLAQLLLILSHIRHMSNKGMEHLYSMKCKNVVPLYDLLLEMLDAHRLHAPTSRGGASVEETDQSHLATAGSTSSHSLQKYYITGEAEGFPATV
How it was run: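 Luciferase signal from VM7Luc4E2 ERE-reporter cells, co-dosed with test compound and 0.1 nM final 17beta-estradiol for 22 h, read with ONE-Glo.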

[15] = qHTS assay to identify small molecule HDAC inhibitors (AID 1259364);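 further: wild-type HCT-116 cells with endogenous class I/II HDAC activity; top concentration of the series differs between compounds; nearly all actives have a fitted effect of over 45% in size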
How it was run: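 HCT-116 wt cells, 1,500/well, overnight attach. Compounds (DMSO) 2 h, 37 °C. HDAC-Glo I/II, 30 min RT. Luminescence.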

[16] = qHTS assay to identify small molecule HDAC inhibitors - cell viability counter screen (AID 1259365)
How it was run: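 After overnight seeding at 1,500 cells per well, wild-type HCT-116 cultures took up compounds in DMSO for 2hr at 37 C. Viable cell content came from luminescence with CellTiter-Glo.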

[17] = qHTS assay to identify small molecule agonists of the sonic hedgehog signaling (Shh) pathway - cell viability counter screen (AID 1259366); further: nearly all actives have a fitted effect of over 50% in size
How it was run: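 Same-well cytotoxicity read. Gli1-Luc reporter 3T3 cells; compounds 24hr, 37C/5% CO2; CellTiter-Fluor fluorescence.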

[18] = qHTS assay to identify small molecule antagonists of the sonic hedgehog signaling (Shh) pathway - cell viability counter screen (AID 1259367); further: nearly all actives have a fitted effect of over 55% in size
How it was run: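 Tox21 library chemicals were tested on a Gli1-Luc NIH/3T3 clone (2,000 cells/well) stimulated by conditioned medium; viability was quantified as fluorescence from CellTiter-Fluor reagent added at 23 hr.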

[19] = qHTS RealTime-Glo MT Cell Viability Assay in HEK293 cells - 0 hour (AID 1224880); further: top concentration of the series differs between compounds; nearly all actives have a fitted effect of over 45% in size
How it was run: as §4

[20] = qHTS assay to identify small molecule phospholipidosis (PLD) inducers (AID 1259344; active means well fitted curve in the direction sought with a large enough effect; an effect the other way counts as inactive or inconclusive)
How it was run: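 Image-based: LipidTOX Red pit count/intensity per well and per cell; HepG2, 24 h compound at 37 C, PFA fixation, Hoechst counterstain.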

Measured: Potency

CNC(=O)O/N=C(/CSC)C(C)(C)C
not listed: [19] | [20]
inactive: all other assays above

COC(=O)c1ccc(CBr)cc1
not listed: [15] | [19] | [20]
inactive: all other assays above

NC(=O)CS(=O)C(c1ccccc1)c1ccccc1 (centres undefined)
not listed: [2] | [6] | [13] | [18]
inactive: all other assays above

CCOC(=O)CC(SP(=S)(OC)OC)C(=O)OCC (centres undefined)
not listed: [19]
inactive: all other assays above

C/C=C/CC#N
not listed: [1] | [4] | [8] | [13] | [14] | [20]
inactive: all other assays above

CCSC(=O)Cl
not listed: [2] | [6] | [18] | [20]
inactive: all other assays above

O=C(Cl)C(Cl)(Cl)Cl
not listed: [2] | [6] | [13] | [20]
inactive: all other assays above

O=C(NC(=O)c1c(F)cccc1F)Nc1cc(Cl)c(F)c(Cl)c1F
not listed: [2] | [5] | [13] | [14] | [18] | [20]
inactive: all other assays above

C1CN2CCC1CC2
not listed: [13] | [19] | [20]
inactive: all other assays above

CCc1cc(OC)c(C[C@H](C)N)cc1OC
not listed: [2] | [4] | [7] | [13] | [14] | [17]
inactive: all other assays above

ClCCCCCCCl
not listed: [2] | [6] | [8] | [13] | [14] | [20]
inactive: all other assays above

CN(C)CCN(C)C
not listed: [2] | [3] | [4] | [13] | [14] | [20]
inactive: all other assays above

O=C(CCl)NCO
not listed: [2] | [4] | [5] | [13] | [20]
inactive: all other assays above

CCCOC(=O)c1cncn1C(C)c1ccccc1 (centres undefined)
not listed: [2] | [6] | [7] | [8] | [20]
inactive: all other assays above

Cc1ccc(S(=O)(=O)N[C@@H](CCCCN)C(=O)CCl)cc1
not listed: [2] | [4]
inactive: all other assays above

C[C@]12C=CC(=O)C=C1CC[C@@H]1[C@@H]2CC[C@@]2(C)[C@H]1CC[C@]2(C)O
not listed: [13] | [14] | [19]
inactive: all other assays above

COc1cc(CCN)cc(OC)c1OC
not listed: [2] | [4] | [5] | [8] | [13]
inactive: all other assays above
